For test [1], the target named is Rho-associated protein kinase 2 (Homo sapiens) (UniProt O75116). The following applies: at 1 µM.
Test [2] shares this target. Particulars: at 10 µM.
For test [3], the target named is Proto-oncogene tyrosine-protein kinase receptor Ret (Homo sapiens) (UniProt P07949). Particulars: at 10 µM.
Test [4] has the same target. Particulars: at 1 µM.
Test [5] deals with Macrophage-stimulating protein receptor (Homo sapiens) (UniProt Q04912). The following applies: at 1 µM.
Test [6] has the same target. The following applies: at 10 µM.
The target in test [7] is Proto-oncogene tyrosine-protein kinase ROS (Homo sapiens) (UniProt P08922). Particulars: at 1 µM.
Test [8] has the same target. The following applies: at 10 µM.
The target of test [9] is T1, Tyrosine-protein kinase receptor TYRO3 (Homo sapiens) (UniProt Q06418).
T1 sequence (whole entry): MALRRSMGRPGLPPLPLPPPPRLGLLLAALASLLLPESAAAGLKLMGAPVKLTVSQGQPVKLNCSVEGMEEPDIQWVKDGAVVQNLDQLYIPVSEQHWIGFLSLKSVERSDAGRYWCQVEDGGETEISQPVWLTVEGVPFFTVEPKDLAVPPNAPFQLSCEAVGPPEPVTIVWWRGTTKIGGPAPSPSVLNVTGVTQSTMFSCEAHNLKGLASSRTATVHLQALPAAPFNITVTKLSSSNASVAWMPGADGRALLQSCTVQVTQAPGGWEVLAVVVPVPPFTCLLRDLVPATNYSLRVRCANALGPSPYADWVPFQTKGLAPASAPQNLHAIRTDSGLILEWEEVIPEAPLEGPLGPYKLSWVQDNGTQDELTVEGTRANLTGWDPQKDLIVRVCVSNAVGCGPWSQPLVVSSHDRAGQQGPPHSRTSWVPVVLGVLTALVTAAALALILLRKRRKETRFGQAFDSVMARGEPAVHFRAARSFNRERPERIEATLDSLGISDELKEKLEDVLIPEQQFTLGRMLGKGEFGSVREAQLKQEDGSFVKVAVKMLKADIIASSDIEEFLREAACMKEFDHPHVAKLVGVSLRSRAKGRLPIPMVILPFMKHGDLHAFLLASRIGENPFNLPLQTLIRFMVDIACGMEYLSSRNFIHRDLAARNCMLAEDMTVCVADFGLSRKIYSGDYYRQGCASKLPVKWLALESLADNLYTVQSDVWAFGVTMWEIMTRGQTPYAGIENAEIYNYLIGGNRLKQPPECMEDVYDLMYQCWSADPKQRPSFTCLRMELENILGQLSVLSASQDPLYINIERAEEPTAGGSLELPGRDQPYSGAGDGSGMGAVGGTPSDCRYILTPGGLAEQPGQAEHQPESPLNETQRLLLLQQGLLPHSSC
Particulars: at 1 µM.

Test [10] has as its target T1, Tyrosine-protein kinase receptor TYRO3 (Homo sapiens). The following applies: at 10 µM.

Rho-associated protein kinase 2 (Homo sapiens), sequence (O75116 whole entry, looked up): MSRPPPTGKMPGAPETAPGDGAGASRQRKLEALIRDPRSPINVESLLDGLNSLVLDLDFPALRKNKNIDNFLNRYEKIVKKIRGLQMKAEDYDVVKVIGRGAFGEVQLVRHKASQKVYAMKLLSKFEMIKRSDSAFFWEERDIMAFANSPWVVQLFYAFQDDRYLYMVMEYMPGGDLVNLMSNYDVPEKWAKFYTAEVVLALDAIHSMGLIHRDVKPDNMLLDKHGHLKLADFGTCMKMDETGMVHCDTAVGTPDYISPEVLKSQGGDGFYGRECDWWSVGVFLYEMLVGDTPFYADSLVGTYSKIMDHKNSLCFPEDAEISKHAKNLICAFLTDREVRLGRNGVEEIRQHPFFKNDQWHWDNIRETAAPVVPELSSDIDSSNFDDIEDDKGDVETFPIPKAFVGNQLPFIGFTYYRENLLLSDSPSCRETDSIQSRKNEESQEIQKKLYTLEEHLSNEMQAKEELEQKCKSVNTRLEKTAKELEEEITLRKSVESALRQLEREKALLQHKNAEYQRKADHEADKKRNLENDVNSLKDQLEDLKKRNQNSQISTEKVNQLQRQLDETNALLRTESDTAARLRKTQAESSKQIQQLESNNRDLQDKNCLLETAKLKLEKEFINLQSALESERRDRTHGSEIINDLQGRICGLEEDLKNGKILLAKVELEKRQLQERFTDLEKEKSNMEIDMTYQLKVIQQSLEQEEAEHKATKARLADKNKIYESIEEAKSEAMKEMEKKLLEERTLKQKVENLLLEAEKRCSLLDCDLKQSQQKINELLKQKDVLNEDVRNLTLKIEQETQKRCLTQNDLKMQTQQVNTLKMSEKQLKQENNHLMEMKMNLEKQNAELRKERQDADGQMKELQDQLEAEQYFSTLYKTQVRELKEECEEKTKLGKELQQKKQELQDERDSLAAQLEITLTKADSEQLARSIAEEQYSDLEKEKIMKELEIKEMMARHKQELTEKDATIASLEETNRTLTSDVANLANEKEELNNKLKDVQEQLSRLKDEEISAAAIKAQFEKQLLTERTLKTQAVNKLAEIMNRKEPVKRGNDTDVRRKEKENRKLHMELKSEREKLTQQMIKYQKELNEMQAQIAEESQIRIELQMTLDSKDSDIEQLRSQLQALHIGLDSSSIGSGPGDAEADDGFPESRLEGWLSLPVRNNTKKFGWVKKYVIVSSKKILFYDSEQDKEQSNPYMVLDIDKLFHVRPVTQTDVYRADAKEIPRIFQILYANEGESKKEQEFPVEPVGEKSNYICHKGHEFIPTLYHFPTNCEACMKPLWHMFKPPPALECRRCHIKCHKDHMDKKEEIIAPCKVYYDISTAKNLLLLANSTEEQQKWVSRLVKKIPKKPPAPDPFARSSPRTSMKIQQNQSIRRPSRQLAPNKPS
Macrophage-stimulating protein receptor (Homo sapiens), sequence (Q04912 25-304 limits assumed): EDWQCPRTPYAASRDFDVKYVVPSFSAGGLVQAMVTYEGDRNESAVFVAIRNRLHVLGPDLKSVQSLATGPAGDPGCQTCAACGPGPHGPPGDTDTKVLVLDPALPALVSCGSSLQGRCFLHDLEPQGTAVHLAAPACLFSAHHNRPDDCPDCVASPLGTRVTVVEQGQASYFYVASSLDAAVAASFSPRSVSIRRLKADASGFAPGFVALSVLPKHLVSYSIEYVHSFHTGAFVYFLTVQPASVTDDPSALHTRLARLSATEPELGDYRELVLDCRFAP
Macrophage-stimulating protein receptor (Homo sapiens), sequence (Q04912 310-1400 limits assumed): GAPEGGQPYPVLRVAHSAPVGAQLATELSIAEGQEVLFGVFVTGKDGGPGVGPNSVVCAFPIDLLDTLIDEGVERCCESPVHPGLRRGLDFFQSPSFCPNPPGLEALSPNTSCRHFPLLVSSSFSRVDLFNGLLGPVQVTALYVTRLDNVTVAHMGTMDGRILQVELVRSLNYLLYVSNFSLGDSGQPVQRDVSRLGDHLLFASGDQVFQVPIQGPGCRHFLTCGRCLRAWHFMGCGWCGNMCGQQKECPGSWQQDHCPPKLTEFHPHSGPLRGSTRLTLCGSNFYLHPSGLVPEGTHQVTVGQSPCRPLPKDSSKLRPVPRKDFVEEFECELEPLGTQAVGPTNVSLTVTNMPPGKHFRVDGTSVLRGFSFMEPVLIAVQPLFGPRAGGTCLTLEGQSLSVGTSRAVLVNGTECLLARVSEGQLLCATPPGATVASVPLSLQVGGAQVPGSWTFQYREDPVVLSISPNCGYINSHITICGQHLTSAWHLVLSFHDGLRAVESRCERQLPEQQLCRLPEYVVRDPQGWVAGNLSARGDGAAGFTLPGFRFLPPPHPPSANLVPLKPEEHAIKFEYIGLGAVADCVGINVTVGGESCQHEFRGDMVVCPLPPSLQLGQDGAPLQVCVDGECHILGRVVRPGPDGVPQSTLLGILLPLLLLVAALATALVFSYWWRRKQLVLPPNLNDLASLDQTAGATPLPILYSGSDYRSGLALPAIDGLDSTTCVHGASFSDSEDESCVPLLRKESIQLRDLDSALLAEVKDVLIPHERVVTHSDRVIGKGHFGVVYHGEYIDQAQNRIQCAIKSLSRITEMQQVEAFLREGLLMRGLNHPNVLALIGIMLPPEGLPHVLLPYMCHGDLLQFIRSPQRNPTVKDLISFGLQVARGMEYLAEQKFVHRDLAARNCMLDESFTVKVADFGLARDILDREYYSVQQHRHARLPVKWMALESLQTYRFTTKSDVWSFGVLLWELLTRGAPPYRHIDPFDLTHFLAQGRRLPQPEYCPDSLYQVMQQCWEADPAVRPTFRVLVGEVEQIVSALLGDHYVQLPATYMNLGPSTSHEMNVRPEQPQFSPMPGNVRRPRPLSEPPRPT
Proto-oncogene tyrosine-protein kinase ROS (Homo sapiens), sequence (P08922 whole entry): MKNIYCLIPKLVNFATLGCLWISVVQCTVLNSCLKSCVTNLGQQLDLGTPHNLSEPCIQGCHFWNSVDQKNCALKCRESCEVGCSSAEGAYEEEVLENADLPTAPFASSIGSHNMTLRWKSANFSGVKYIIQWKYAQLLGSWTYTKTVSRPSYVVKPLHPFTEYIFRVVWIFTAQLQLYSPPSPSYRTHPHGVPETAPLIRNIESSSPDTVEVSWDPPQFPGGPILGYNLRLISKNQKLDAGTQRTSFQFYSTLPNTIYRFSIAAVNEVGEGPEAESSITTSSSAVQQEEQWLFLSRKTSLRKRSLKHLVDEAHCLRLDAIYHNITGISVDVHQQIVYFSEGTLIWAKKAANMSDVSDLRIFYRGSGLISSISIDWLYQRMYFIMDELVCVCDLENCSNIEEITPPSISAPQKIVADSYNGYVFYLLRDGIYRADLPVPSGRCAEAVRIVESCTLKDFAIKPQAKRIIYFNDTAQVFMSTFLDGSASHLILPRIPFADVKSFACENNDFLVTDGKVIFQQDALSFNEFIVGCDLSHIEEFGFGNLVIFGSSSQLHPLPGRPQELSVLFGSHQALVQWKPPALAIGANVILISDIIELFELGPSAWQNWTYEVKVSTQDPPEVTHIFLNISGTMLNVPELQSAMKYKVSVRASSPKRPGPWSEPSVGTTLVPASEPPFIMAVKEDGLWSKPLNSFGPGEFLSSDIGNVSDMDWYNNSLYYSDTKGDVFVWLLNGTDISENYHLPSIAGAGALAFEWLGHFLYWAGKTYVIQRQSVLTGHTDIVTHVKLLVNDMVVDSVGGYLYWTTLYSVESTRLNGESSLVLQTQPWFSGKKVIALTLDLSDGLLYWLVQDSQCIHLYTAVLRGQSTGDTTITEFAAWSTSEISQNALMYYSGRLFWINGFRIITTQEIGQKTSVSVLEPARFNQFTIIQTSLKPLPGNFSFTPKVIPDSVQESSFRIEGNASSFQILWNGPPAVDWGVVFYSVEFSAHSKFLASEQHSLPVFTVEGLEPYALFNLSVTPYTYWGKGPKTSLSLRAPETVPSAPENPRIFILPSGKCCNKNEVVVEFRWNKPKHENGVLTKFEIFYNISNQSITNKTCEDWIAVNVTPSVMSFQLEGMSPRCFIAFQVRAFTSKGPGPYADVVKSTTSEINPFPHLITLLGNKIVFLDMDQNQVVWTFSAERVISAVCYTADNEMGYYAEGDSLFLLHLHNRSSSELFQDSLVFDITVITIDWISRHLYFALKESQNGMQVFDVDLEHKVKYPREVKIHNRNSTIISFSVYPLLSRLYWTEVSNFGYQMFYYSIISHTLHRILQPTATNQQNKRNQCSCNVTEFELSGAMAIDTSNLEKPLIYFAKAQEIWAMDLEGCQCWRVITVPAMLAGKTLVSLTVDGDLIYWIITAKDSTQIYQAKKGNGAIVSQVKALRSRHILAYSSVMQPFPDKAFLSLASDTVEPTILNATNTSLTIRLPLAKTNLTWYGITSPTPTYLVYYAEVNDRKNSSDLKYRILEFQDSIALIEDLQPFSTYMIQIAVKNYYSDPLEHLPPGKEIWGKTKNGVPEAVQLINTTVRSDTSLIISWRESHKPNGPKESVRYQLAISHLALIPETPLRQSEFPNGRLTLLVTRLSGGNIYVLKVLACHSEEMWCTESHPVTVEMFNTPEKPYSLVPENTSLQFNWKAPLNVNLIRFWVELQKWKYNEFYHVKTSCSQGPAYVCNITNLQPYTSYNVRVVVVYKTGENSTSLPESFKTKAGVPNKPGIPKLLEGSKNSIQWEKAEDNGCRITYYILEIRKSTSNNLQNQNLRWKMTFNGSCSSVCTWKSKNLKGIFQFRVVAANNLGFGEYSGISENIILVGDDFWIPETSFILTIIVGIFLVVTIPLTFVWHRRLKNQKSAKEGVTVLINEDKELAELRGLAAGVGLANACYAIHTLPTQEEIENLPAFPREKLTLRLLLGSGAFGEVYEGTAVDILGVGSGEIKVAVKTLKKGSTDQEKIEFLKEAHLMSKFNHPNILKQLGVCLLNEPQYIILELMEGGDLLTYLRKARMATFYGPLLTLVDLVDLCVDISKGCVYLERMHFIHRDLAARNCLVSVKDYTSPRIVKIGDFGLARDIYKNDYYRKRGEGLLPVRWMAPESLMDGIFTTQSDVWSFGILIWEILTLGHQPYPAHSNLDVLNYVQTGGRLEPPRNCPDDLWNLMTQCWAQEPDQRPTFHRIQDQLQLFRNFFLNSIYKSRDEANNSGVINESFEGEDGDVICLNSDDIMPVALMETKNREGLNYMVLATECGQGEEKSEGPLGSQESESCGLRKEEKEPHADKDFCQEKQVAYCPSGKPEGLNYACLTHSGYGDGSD

As for `NC(=O)c1cccc(-c2cc(Nc3ccc(OC(F)(F)F)cc3)ncn2)c1`, the residual activity was found to be 125% in test [1], 94% in test [2] and 87% in [3].

Take `Cn1sc(=O)n(Cc2ccccc2)c1=O`: the residual activity was determined as 91% in test [1]; 83% in test [2]; 94% in test [4]; 94% in test [3]; 81% in [5]; 75% in test [6]. Moreover, the residual activity in test [7] stood at 79%; in test [8], 80%.

For the molecule `CCCC(=O)Oc1ccc2[nH]c(C(=O)c3cc4ccccc4[nH]3)cc2c1`, the residual activity in test [1] is 93%; in [2] it was 83%; in test [4], 94%; in [5], 102%; in test [6] it was 74%; in [7], 86%. The residual activity in test [8] turned out to be 90%; in test [9], 92%; in test [10] it was 98%.

Turning to `Nc1ncnc2c1c(-c1ccc(Oc3ccccc3)cc1)cn2C1CCCC1`, the residual activity in test [1] is 90%; in test [2], 70%; in [4], 0%; in [3] it was -1%; in [5] it was 92%; in test [6], 55%. Moreover, the residual activity in test [7] was 88%; in test [8], 82%; in test [9], 59%; in test [10], 14%.

Regarding `Cn1c2ccccc2c2c3c(c4c5ccccc5n(CCC#N)c4c21)CNC3=O`, the residual activity in [1] was 43%; in [2], 31%; in test [4] it was -1%; in test [3], 1%; in test [7] it was 1%; in test [8], 3%.

For the molecule `COc1cc2nccc(Oc3ccc(NC(=S)NC(=O)c4ccccc4C)cc3)c2cc1OC`, the residual activity in test [1] turned out to be 87%; in test [2], 70%; in [4], 75%; in [3] it was 78%; in test [5] it was 30%; in test [6], 0%. In addition, the residual activity was 79% in test [7], 52% in [8], 45% in test [9] and 18% in [10].

Take `CCN1/C(=C/C(C)=O)Sc2ccc(OC)cc21`: the residual activity in [1] came to 78%; in test [2], 73%.

`CC(C)(C)c1nc2c3ccc(F)cc3c3c(=O)[nH]ccc3c2[nH]1`: the residual activity came out at 57% in [1]; 58% in test [2]; 18% in test [4]; 36% in [3]; 75% in test [9].

In the case of `CSc1nc(-c2ccc(F)cc2)c(-c2ccnc(NC(C)c3ccccc3)c2)[nH]1` (stereo unspecified), the residual activity in test [1] turned out to be 101%; in test [2], 96%; in test [4], 66%; in test [3], 28%; in test [5], 98%; in test [6], 83%. For the same molecule, the residual activity in [9] amounted to 100%; in [10] it was 99%.

Turning to `O=C(c1cc2cc(O)ccc2[nH]1)c1cc2cc(O)ccc2[nH]1`, the residual activity in test [1] worked out at 67%; in [2] it was 24%; in [4], 8%; in test [3] it was 0%; in [5], 80%; in test [6], 33%. Besides, the residual activity amounted to 39% in test [9] and 2% in test [10].

Take `O=C1NC(=O)c2c1c1c3ccccc3[nH]c1n1cncc21`: the residual activity in [1] was determined as 88%; in test [2], 85%; in [4] it was 59%; in test [3], 33%; in [5], 73%; in test [6], 71%. For the same molecule, the residual activity in [7] is 97%; in [8], 88%; in [9], 95%; in test [10], 69%.

Consider `COc1ccc(Cl)cc1NC(=O)Nc1cc(C)nc2ccccc12`, for which the residual activity was determined as 96% in test [1]; 79% in [2]; 93% in test [4]; 87% in test [3]; 96% in test [7]; 92% in test [8].

For the molecule `NC(=O)Nc1sc(-c2ccc(F)cc2)cc1C(N)=O`, the residual activity is 89% in test [1]; 53% in [2]; 30% in test [4]; 1% in [3]; 73% in test [5]; 56% in test [6]. Besides, the residual activity stood at 91% in [7], 94% in [8], 91% in [9] and 41% in [10].

Turning to `N#C/C(=C\c1ccc(O)c(O)c1)C(=O)NCc1ccccc1`, the residual activity in test [1] amounted to 103%; in test [2], 78%.

Take `Nc1nc(Nc2ccc(S(N)(=O)=O)cc2)nn1C(=O)c1c(F)cccc1F`: the residual activity in test [1] stood at 16%; in test [2], 3%; in [5], 81%; in test [6] it was 33%; in test [7], 101%; in test [8], 82%. Further, the residual activity in [9] came to 81%; in [10] it was 28%.

Consider `Nc1n[nH]c2nc3ccccc3nc12`, for which the residual activity was 94% in test [1]; 84% in test [2]; 100% in test [4]; 82% in [3]; 99% in test [9]; 100% in [10].

For the molecule `CC(C)c1nn(-c2c(Cl)cccc2Cl)c2nc(Cc3ccc(OCCO)cc3)[nH]c(=O)c12`, the residual activity worked out at 98% in test [1]; 96% in test [2]; 103% in [4]; 92% in test [3]; 88% in test [5]; 92% in [6]. The residual activity in test [7] came out at 106%; in test [8] it was 88%; in test [9], 103%; in test [10], 104%.

Turning to `Nc1ncnc2[nH]nc(Nc3ccc(F)cc3)c12`, the residual activity in test [1] turned out to be 104%; in test [2], 91%; in [4], 72%; in test [3] it was 18%; in [6] it was 67%; in [7], 104%. Also, the residual activity in [8] came out at 95%; in [9], 104%; in [10], 50%.

In the case of `O=c1cc(N2CCOCC2)oc2c(-c3ccccc3)cccc12`, the residual activity stood at 100% in [1], 73% in [2], 64% in test [5] and 65% in test [6].

Consider `O=C(NC(NC(=S)Nc1ccc(F)c([N+](=O)[O-])c1)C(Cl)(Cl)Cl)C(c1ccccc1)c1ccccc1` (stereo unspecified), for which the residual activity was found to be 99% in [1]; 102% in test [2]; 88% in test [5]; 93% in test [6]; 103% in test [7]; 94% in [8].

As for `O=C1C(Cl)=C(N2C(=O)CCC2=O)C(=O)c2ccccc21`, the residual activity in test [1] is 45%; in [2] it was 16%; in [4], 102%; in test [3], 86%; in test [5], 92%; in test [6], 81%. In addition, the residual activity in [7] stood at 101%; in [8], 97%.

As to `CCCCc1c(-c2ccc(O)cc2)[nH]c2nccnc12`, the residual activity in [1] came out at 96%; in [2] it was 94%; in test [4], 45%; in test [3], 48%; in [7] it was 93%; in test [8], 82%. The residual activity in test [9] was 100%; in [10], 99%.

As to `COc1cc2ncnc(Nc3cccc(Cl)c3)c2cc1OC`, the residual activity stood at 103% in [1]; 87% in test [2]; 39% in test [4]; 6% in [3]; 116% in test [5]; 83% in [6]. Besides, the residual activity in test [7] was 100%; in [8] it was 105%; in test [9] it was 62%; in [10] it was 15%.

For the origin of these results see ChEMBL document CHEMBL2218924, “A broad activity screen in support of a chemogenomic map for kinase signalling research and drug discovery” (Biochem J, 2013).
